An excerpt weighted towards active compounds, which were near 9.9% of everything screened.
HPGD inh = qHTS Assay for Inhibitors of HPGD (15-Hydroxyprostaglandin Dehydrogenase). 15-hydroxyprostaglandin dehydrogenase [NAD(+)] (Homo sapiens), P15428. purified HPGD, NADH fluorescence kinetic, PGE2 substrate. Potency, µM, without a hit: top-dose activity change, negative = inhibition, hits mostly inhibitors. 150,000 tested, 4.3% active. AID 894, 2007
Target sequence (P15428 whole entry, looked up): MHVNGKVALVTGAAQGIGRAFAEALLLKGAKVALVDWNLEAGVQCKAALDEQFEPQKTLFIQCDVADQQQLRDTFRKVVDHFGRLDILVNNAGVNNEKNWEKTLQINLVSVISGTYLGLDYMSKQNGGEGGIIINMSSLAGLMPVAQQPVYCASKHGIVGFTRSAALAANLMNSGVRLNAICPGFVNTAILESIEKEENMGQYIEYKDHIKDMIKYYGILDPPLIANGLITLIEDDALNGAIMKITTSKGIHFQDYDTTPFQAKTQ
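20 nM HPGD preincubated 15 min at room temperature with compound in 50 mM Tris-HCl pH 8, 0.01% Tween 20. Started with 1 mM NAD+ and 30 uM prostaglandin E2; NADH fluorescence (360/450 nm) read 5 times over 30-s intervals, last minus first.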
Tau fluor counter = Counterscreen qHTS for Inhibitors of Tau Fibril Formation, Fluorescence Polarization; tau K18 P301L Alexa594 fluorescence, heparin fibrillization; Potency, µM (series often up to 57.7 µM), inactives show at the top dose activity change, negative = decrease; 280,000 tested, 0.93% active; active = well fitted curve in the direction sought with a large enough effect; inconclusive = small, poorly fitted or top-dose-only effect, or another doubt; inactive = no such curve, though single readings can be large; an effect the other way counts as inactive or inconclusive; note: nearly all actives have a fitted effect of over 55% in size
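Human tau K18 P301L (15 uM unlabeled, 0.24 uM Alexa 594-labeled) in 100 mM sodium acetate pH 7 with 20 uM heparin, 6 hr at 37 C. ThT 30 uM added, 1 hr ambient; Alexa 594 FP and total fluorescence read at 555/632 nm.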
Tau fibril ThT = qHTS for Inhibitors of Tau Fibril Formation, Thioflavin T Binding; Potency, µM (top dose mostly 57.4 µM), inactives show at the highest dose activity, negative = inhibition, most hits filed as inhibitors; recombinant tau K18 P301L, heparin-induced fibrillization, ThT fluorescence; 270,000 tested, 2.1% active; AID 1460, 2008; Microtubule-associated protein tau (Homo sapiens), P10636; active = well fitted curve in the direction sought with a large enough effect; inconclusive = small, poorly fitted or top-dose-only effect, or another doubt; inactive = no such curve, though single readings can be large; an effect the other way counts as inactive or inconclusive; note: nearly all actives have a fitted effect of over 55% in size
Target sequence (P10636 561-689 P618L limits assumed): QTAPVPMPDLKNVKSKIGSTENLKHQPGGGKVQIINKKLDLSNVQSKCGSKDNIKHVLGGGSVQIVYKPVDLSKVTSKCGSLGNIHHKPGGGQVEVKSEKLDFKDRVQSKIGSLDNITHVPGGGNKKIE
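Fibril formation assay: tau K18 P301L at 15 uM with trace Alexa 594 label, heparin inducer 20 uM, pH 7 sodium acetate buffer, 37 C for 6 hr; endpoint ThT signal.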
JMJD2E inh = qHTS Assay for Inhibitors of Human Jumonji Domain Containing 2E (JMJD2E) | Lysine-specific demethylase 4E (Homo sapiens), B2RXH2 | JMJD2E catalytic domain, FDH-coupled NADH fluorescence (FDH is formaldehyde dehydrogenase) | Potency, µM (top dose mostly 57.1 µM), without a hit: top-dose activity change, negative = inhibition, usual class: inhibitors | 230,000 tested, 1.6% active | AID 2147, 2009;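 note: 0% = wells with enzyme and -100% = buffer wells without enzyme; nearly all actives have a fitted effect of over 50% in size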
Target sequence (B2RXH2 1-337 limits assumed): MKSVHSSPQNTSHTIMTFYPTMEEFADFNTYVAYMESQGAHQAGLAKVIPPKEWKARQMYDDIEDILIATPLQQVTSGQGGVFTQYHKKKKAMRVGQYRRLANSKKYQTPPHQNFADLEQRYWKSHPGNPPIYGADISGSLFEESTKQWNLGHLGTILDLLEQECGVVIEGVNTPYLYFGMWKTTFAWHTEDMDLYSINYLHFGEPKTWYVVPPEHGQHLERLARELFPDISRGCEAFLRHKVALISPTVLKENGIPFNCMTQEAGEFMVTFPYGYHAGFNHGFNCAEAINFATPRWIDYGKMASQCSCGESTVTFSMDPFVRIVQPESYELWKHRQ
ALDH1A1 block = qHTS Assay for Inhibitors of Aldehyde Dehydrogenase 1 (ALDH1A1); 220,000 tested, 7.3% active; Purified ALDH1A1, NADH fluorescence, propionaldehyde substrate; Aldehyde dehydrogenase 1A1 (Homo sapiens), P00352; Potency, µM (series often up to 75.3 µM), without a hit: at the top dose activity, negative = inhibition, most hits filed as inhibitors;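 note: plate controls were no enzyme wells and a reference inhibitor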
Tau FP inhib = qHTS for Inhibitors of Tau Fibril Formation, Fluorescence Polarization | K18 P301L tau heparin fibrillization, Alexa594 FP, 6 h | Potency, µM (titrated, usually from 57.7 µM), without a hit: top-dose activity, negative = inhibition, usual class: inhibitors | 280,000 tested, 0.39% active | AID 1468, 2008; active = well fitted curve in the direction sought with a large enough effect; inconclusive = small, poorly fitted or top-dose-only effect, or another doubt; inactive = no such curve, though single readings can be large; an effect the other way counts as inactive or inconclusive; note: nearly all actives have a fitted effect of over 55% in size
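Quantitative HTS format: compounds meet 15 uM recombinant K18 P301L tau and Alexa 594-tau tracer in 100 mM sodium acetate pH 7; 20 uM heparin triggers fibrillization at 37 C over 6 hr; FP gives the signal.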
The depositor's hits bear a star; ? = inconclusive; nt = not tested or not shown; [ ] = dose if it differs, or a comment. Unless noted, calls come from the whole dose curve; as a rule, active = well fitted inhibition curve with a large enough effect (not every such curve was filed as active); inconclusive = small, poorly fitted or top-dose-only effect, or another doubt; inactive = no such curve, though single readings can be large or run the other way. Unless noted, % is set by controls: 0 for no effect and ±100 for the full control effect; potency is the fitted concentration of half-maximal effect.

SMILES	HPGD inh	Tau fluor counter	Tau fibril ThT	JMJD2E inh	ALDH1A1 block	Tau FP inhib
CCOc1ccc(Nc2nc3ccccc3n3c(CC)nnc23)cc1	nt	-15%	?	nt	nt	5%
COc1cc2c(=O)n(Cc3ccccc3Cl)c(=O)n(CC(=O)Nc3ccccc3)c2cc1OC	nt	-30%	10%	nt	nt	?
c1cc2c(cc1C1=NNC(=NC3CC3)SC1)OCCO2	nt	-8%	?	?	10µM*	2%
Fc1ccc(/C=N/c2c(-c3ccc(F)cc3)nc3n2CCS3)cc1	5%	-27%	?	5%	-7%	2%
CC(=O)N1N=C(c2ccccc2)CC1c1ccccc1[N+](=O)[O-] (stereo not given)	-3%	-13%	-11%	5%	-9%	-11%
COC(=O)C1=C(C)NC(=O)/C1=C\c1cc(C)n(-c2cccc(C)c2)c1C	-6%	?	25µM*	-12%	?	3%
O=C(NCCNc1ccc([N+](=O)[O-])cc1)c1ccc(Cl)cc1	nt	-29%	8.9µM*	9%	?	-1%
O=C(CCc1ccccc1)NCC1OCCc2ccccc21 (stereo not given)	nt	-23%	?	4%	0%	-2%
O=C(c1ccc([N+](=O)[O-])cc1)N1CCCC1	nt	1%	-2%	1%	nt	-2%
CCO[C@@H]1OC(C(=O)N2CCN(Cc3ccccc3)CC2)=C[C@H](c2coc3ccccc3c2=O)[C@H]1CCCO	nt	-4%	-13%	-2%	-11%	-1%
C=CCOc1ccccc1/C=c1\sc2nc(=O)c(C)nn2c1=O	-27%	9%	-12%	2%	22µM*	0%
COC(=O)c1ccsc1-n1cc(C#N)c(=O)n(C)c1=O	nt	-6%	-3%	7%	6%	?
Clc1ccc(CSc2nnc(CN3CCOCC3)n2-c2ccccc2)cc1Cl	-4%	-3%	-16%	1%	18µM*	0%
Cc1ccc(SC2CC(=O)N(c3ccc4c(c3)OCCO4)C2=O)cc1 (stereo not given)	nt	-7%	?	8%	2.5µM*	6%
CCN1CCN(C(=S)c2ccc(Cl)cc2)CC1	10µM*	-21%	?	-3%	?	?
O=C(CSc1nnc(COc2ccc(F)cc2)o1)N1c2ccccc2CCc2ccccc21	-14%	-14%	7%	-4%	3.2µM*	?
CCn1ncc(/C=C2/SC(=S)NC2=O)c1C	16µM*	7%	-13%	0%	-13%	2%
Cc1ccc(-c2nnc(CSc3nc4cc5c(cc4cc3C)OCO5)o2)cc1	18µM*	-14%	-4%	-11%	-11%	1%
Cc1ccc(NC(=O)N2CCc3cc(S(=O)(=O)N4CCC(C)CC4)ccc32)cc1	nt	-8%	13%	nt	nt	-9%
Cc1ccc(/C=N/n2c(-c3cccc(Cl)c3)n[nH]c2=S)o1	nt	-27%	-15%	11%	nt	7%
Cc1ccc(N2CC(c3nc4ccccc4n3CCC3CCCCC3)CC2=O)cc1 (stereo not given)	nt	1%	0%	nt	nt	3%
CCCOC1OC(=O)c2c1ccc(OC)c2OC (stereo not given)	-30%	-2%	4%	?	-5%	?
COc1ccc(N2Cc3cccc(C(=O)Nc4ccc(C(C)C)cc4)c3C2=O)cc1	nt	-17%	0%	nt	nt	-3%
Oc1ccc(/C=N/Nc2cc(N3CCOCC3)nc(N3CCOCC3)n2)cc1O	-20%	?	?	28µM*	-8%	-5%
Cc1ccc(C(=O)OCC(=O)Nc2sc3c(c2C#N)CCC3)cc1	-9%	-8%	0%	3%	25µM*	-11%
SMILES	HPGD inh	Tau fluor counter	Tau fibril ThT	JMJD2E inh	ALDH1A1 block	Tau FP inhib
N#CC1=C(N)NC(SCc2ccc(Cl)cc2)=C(C#N)C12CCCCC2	-25%	8.9µM*[quencher]	?	-4%	13µM*	6%
O=C(CC1N=C2c3ccccc3N=C(SCc3ccccc3F)N2C1=O)NCCc1ccccc1 (stereo not given)	nt	-5%	-6%	nt	nt	1%
Brc1ccc(-c2csc(N/N=C/c3ccco3)n2)cc1	nt	18µM*[quencher]	16µM*	?	10%	-13%
COCCSc1ncnc2c1oc1nc3c(cc12)COC(C)(C)C3	nt	-7%	?	-18%	6.3µM*	1%
O=C(CNC(=O)Cc1ccc(Cl)cc1)NCc1ccco1	nt	-2%	-2%	6%	11%	-3%
Cc1ccc2c(c1)c1c(c(=O)n(-c3cccc(Cl)c3)c(=O)n1CC(=O)c1ccc(Cl)cc1)n2C	nt	-11%	-2%	nt	nt	-4%
CC1CCC(C(=O)O)([C@H](Br)C(=O)O)CC1 (stereo not given in full)	-4%	nt	nt	nt	4%[13.5 µM]	nt
Cc1ccc(NC(=O)CSC2=C(C#N)C(c3ccco3)C3=C(CC(C)(C)CC3=O)N2)cc1 (stereo not given)	-10%	?	-11%	-15%	13µM*	?
Cc1ccc(OC(=S)Nc2ccc(O)cc2)cc1	-14%	-26%	16µM*	?	-15%	?
Cc1cc(C=O)c(C)n1-c1cccc(C(=O)O)c1	nt	-5%	-10%	5%	-3%	2%
OCCCNC(=S)Nc1ccc(Nc2ccccc2)cc1	nt	-20%	-17%	1%	-1%	7%
CN(C)CCCn1c(SCC(=O)Nc2nc(-c3cccc(Br)c3)cs2)nc2ccccc2c1=O	nt	-8%	?	?	nt	-13%
COCCNC(=O)CSc1nnc2[nH]c(=O)cc(C)n12	nt	3%	-5%	nt	nt	3%
O=C(CSc1nc2ccccc2s1)N/N=C/c1ccco1	-5%	0%	-12%	-2%	20µM*	2%
Cn1ncc(Cl)c1C(=O)NCc1cc(C(C)(C)C)n[nH]1	18µM*	6%	0%	0%	-8%	0%
CCN1CCc2c(sc(-n3cccc3)c2C(C)NC(=O)Nc2cc(Cl)c(OC)cc2OC)C1 (stereo not given)	nt	?	?	nt	nt	12%
C=CCOC(=O)C1=C(C)OC(N)=C(C#N)C1c1ccccc1F (stereo not given)	-13%	-23%	-13%	3%	-6%	-7%
